Data reported in PubChem BioAssay (NCI).
About 79,000 compounds went through this panel and 15% of them were active in at least one assay; those are over-represented in the sample as a whole. The source made the active and inactive calls. No stated cut-off is given here; in the data, active means growth inhibition above about 70%; inactive means the rest.

Assays:
[1] = NCI Yeast Anticancer Drug Screen. Data for the rad50 strain (AID 155);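 further: 0% = growth of vehicle-only cultures of the same strain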; conditions: S. cerevisiae rad50 strain growth inhibition; at 50.0 µM; stronger effect = higher value
Procedure, shortened: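 DNA repair mutant yeast, compound exposure, growth read-out; inhibition is taken relative to vehicle.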

[2] = NCI Yeast Anticancer Drug Screen. Data for the mec2-1 strain (AID 157); conditions: S. cerevisiae mec2-1 strain, at 50.0 µM, stronger effect = higher value
Procedure, shortened: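 Yeast mec2-1 mutant treated with compound. Readout: growth inhibition vs vehicle controls.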

[3] = NCI Yeast Anticancer Drug Screen. Data for the sgs1 mgt1 strain (AID 161);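 further: 0% = growth of cultures given vehicle only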; conditions: S. cerevisiae sgs1 mgt1 strain, at 50.0 µM, stronger effect = higher value
Procedure, shortened: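 Mutant yeast exposed to compound; growth scored against vehicle-only wells.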

[4] = NCI Yeast Anticancer Drug Screen. Data for the cln2 rad14 strain (AID 165);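 further: 0% = growth equal to vehicle treated cultures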; conditions: S. cerevisiae cln2 rad14 strain, at 50.0 µM, stronger effect = higher value
Procedure, shortened: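 cln2 rad14 yeast strain; compound exposure; growth inhibition read vs vehicle controls.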

[5] = NCI Yeast Anticancer Drug Screen. Data for the bub3 strain (AID 167); conditions: S. cerevisiae bub3 mutant strain, at 50.0 µM, stronger effect = higher value
Procedure, shortened: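 In this screen, a yeast mutant lacking normal mitotic checkpoint function is challenged with compound. Relative growth versus vehicle gives the inhibition value.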

[6] = NCI Yeast Anticancer Drug Screen. Data for the mlh1 rad18 strain (AID 175); conditions: S. cerevisiae mlh1 rad18 strain growth inhibition; at 50.0 µM; stronger effect = higher value
Procedure, shortened: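 Yeast w/ defined DNA-repair lesions; compound exposure; growth vs vehicle controls → % inhibition.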

Measured: growth inhibition

CC(=O)O[C@H]1C(=O)[C@]2(C)[C@@H](OC(=O)OCCC(O)CO)C[C@H]3OC[C@@]3(OC(C)=O)[C@H]2[C@H](OC(=O)c2ccccc2)[C@]2(O)C[C@H](OC(=O)[C@H](O)[C@@H](NC(=O)c3ccccc3)c3ccccc3)C(C)=C1C2(C)C (stereo not given in full)
inactive: [1] 1.65% | [2] -7.2% | [3] 2.25% | [4] 3.95% | [5] -19.2% | [6] -0.35%

COC(=O)C(C)(C#N)/C(C)=C/C(C)C (stereo not given)
inactive: [1] -12.7% | [2] -20.9% | [3] -12.8% | [4] -3.9% | [5] -24.8% | [6] -33%

Cc1ccc(OC/C=C/CS(=O)(=O)c2ccc(C)cc2)cc1
inactive: [1] -11.6% | [2] 10.3% | [3] 5.65% | [4] -23.2% | [5] -12.7% | [6] -28.6%

CCOC(=O)C(Cc1ccc(O)cc1)NC(=O)c1cc2c(cn1)[nH]c1ccccc12 (stereo not given)
inactive: [1] 11% | [2] 16.2% | [3] 7.45% | [4] -19.8% | [5] -1% | [6] 4.65%

ClCCCOC1CCCCO1 (stereo not given)
inactive: [1] -20.1% | [2] -40.5% | [3] -21.1% | [4] 26.9% | [5] -7.6% | [6] 1.4%

O=C(Nc1ccccc1)OC1C(OC(=O)c2ccccc2)OC(COC(=O)c2ccccc2)C1OC(=O)c1ccccc1 (stereo not given)
inactive: [1] -0.5% | [2] 0.75% | [3] 0.25% | [4] -0.85% | [5] -9.1% | [6] -10.5%

NC(CSS(=O)(=O)O)C(=O)O (stereo not given)
inactive: [1] 3.05% | [2] -2.4% | [3] -1.55% | [4] -31.9% | [5] -12.8% | [6] 2.6%

NC(=O)c1[nH]cnc1N
inactive: [1] 12.6% | [2] 24.9% | [3] 10.4% | [4] 4% | [5] 23.9% | [6] -58.5%

CNC(=O)OCc1nc(N=[N+]=[N-])n(C)c1COC(=O)NC
inactive: [1] -16.9% | [2] -19.1% | [3] -3.65% | [4] -31.4% | [5] 2.2% | [6] -24.4%

Clc1ncc(-c2ccccc2)nc1Cl
inactive: [1] 49.5% | [2] 11.4% | [3] 0.6% | [4] 1.25% | [5] 1.75% | [6] 14.9%

Cc1ccc(NC(=O)Oc2ccc(F)cc2)cc1NC(=O)Oc1ccc(F)cc1
inactive: [1] 25.9% | [2] 13.3% | [3] 15.3% | [4] 15.2% | [5] -4.95% | [6] 33.6%

O=C1CN(CCN2CCCCC2)CC(=O)N2CCCCN12
inactive: [1] -32% | [2] -7.15% | [3] -8.65% | [4] 9.2% | [5] -5.75% | [6] -10.8%

O=C(O)CC(=O)CC(=O)c1ccccc1
inactive: [1] -14.8% | [2] -18.5% | [3] -23.4% | [4] -30.7% | [5] -2.1% | [6] -7.4%

NC(=O)c1nnsc1NC=O
inactive: [1] 15.2% | [2] 7.95% | [3] -40.7% | [4] -0.2% | [5] -26.1% | [6] -29.8%

NS(=O)(=O)c1ccc(NC(=S)/N=C/c2c(O)c3ccccc3oc2=O)cc1
inactive: [1] 6.2% | [2] -4.45% | [3] 16.3% | [4] -18.9% | [5] -10.4% | [6] 12.6%

Nc1nc(NCCO)c(N=O)c(=O)[nH]1
inactive: [1] 5.1% | [2] -4.1% | [3] -2.3% | [4] 13.4% | [5] 10.1% | [6] 13.4%

CC(=O)[C@H]1CC[C@H]2[C@@H]3CC(=O)C4=CC(=O)CC[C@]4(C)[C@H]3C(=O)C[C@]12C
inactive: [1] 11.3% | [2] -12.2% | [3] 11.2% | [4] -25.6% | [5] 0.45% | [6] -4.9%

CCN(CCO)C(=O)C1(c2ccccc2)CCCCC1
inactive: [1] 11.8% | [2] -9.7% | [3] 9.35% | [4] 28% | [5] 18.4% | [6] -1.4%

C[C@@H]1O[C@]2(O)[C@@H]3CCCN3S(=O)(=O)CCN2C1=O
inactive: [1] 2.1% | [2] -21.6% | [3] -16.9% | [4] 17.7% | [5] -11.3% | [6] -17.1%

O=C(O)CC(=O)C(C(=O)O)C(CCc1ccccc1)C(C(=O)O)C(=O)CC(=O)O (stereo not given)
inactive: [1] -21.2% | [2] -13.6% | [3] -19.7% | [4] 10.2% | [5] -2.75% | [6] -11.4%

O=C(/C=C/c1ccccc1Cl)c1ccccc1[N+](=O)[O-]
active: [1] 96% | [2] 97.5% | [3] 97.7% | [4] 94.7% | [5] 96.5% | [6] 95.7%

c1ccc(N=C2NNC(=Nc3ccccc3)NN2)cc1
inactive: [1] -17.9% | [2] 2.2% | [3] 5.4% | [4] 1.85% | [5] 3.35% | [6] 7.65%

Cc1cc(C)c2c(c1)Nc1ccccc1P2c1ccccc1 (stereo not given)
inactive: [1] 11.2% | [2] 14.2% | [3] 48.2% | [4] 31.1% | [5] 44.6% | [6] 53.6%

O=C(CCCCCCC(=O)C[N+]12CCC(CC1)C(O)C2)C[N+]12CCC(CC1)C(O)C2 (stereo not given)
inactive: [1] 39.1% | [2] 4.2% | [3] 21.1% | [4] 0.5% | [5] 3.6% | [6] 15.6%

COc1ccc2c(c1)OC[C@@H]1c3cc(NS(=O)(=O)c4ccccc4)cc(OC)c3O[C@H]21
inactive: [1] 10.9% | [2] 32.5% | [3] 47.8% | [4] 30.3% | [5] 58.8% | [6] 52.6%

CCOC(=O)NC(Nc1ccc(C(=O)OCC)cc1)(C(F)(F)F)C(F)(F)F
inactive: [1] 0.25% | [2] 3.25% | [3] -15.2% | [4] -16% | [5] -13.2% | [6] 0.55%

CCCCc1ccc(Nc2c(C(=O)OCC)cnc3cc4c(cc23)OCO4)cc1
inactive: [1] 4.6% | [2] -12.4% | [3] -15.2% | [4] 8.5% | [5] 3.95% | [6] -17.4%

O=C(O)C(Br)C(Br)C(=O)Nc1cccc2ccccc12 (stereo not given)
active: [1] 98.8% | [2] 99.1% | [3] 99.2% | [4] 99.2% | [5] 98.9% | [6] 98.8%

CCOC(=O)CNc1ccccc1[N+](=O)[O-]
inactive: [1] -2.05% | [2] 5.8% | [3] -5.4% | [4] 12.3% | [5] 13.1% | [6] -3.75%

Cn1c(=O)c2c(nc(Cl)n2C)n(C)c1=O
inactive: [1] 42.5% | [2] 14.5% | [3] -16.1% | [4] -29.3% | [5] -7.65% | [6] 28.9%

CCOC(=O)C(=O)Cc1ccccn1
inactive: [1] -0.7% | [2] -6.55% | [3] -6.5% | [4] -16.3% | [5] 8.85% | [6] -13.2%

C=C(CO)[C@H]1Oc2ccc(C(C)=O)cc2[C@@H]1O
inactive: [1] -16.1% | [2] -10.1% | [3] -24.6% | [4] 6.85% | [5] -10.7% | [6] -12.5%

CC(Br)C(=O)c1ccc2ncccc2c1 (stereo not given)
inactive: [1] 5.15% | [2] -24.8% | [3] -7.6% | [4] -1.45% | [5] 12.8% | [6] 12.8%

Cc1noc(C)c1CCCOC1COc2ccccc2OCCOCCOc2ccccc2OC1
inactive: [1] -4.7% | [2] -7.15% | [3] -5.8% | [4] -21.1% | [5] -9.15% | [6] -5.25%

C[C@]12C(=O)C=CCC1=CC[C@@H]1[C@@H]2[C@H]2CC3(O)C(=O)O[C@@]4(C)[C@H]5C[C@@]6(C)[C@@H]7[C@@]2(O)[C@]1(OC[C@H]6C(=O)O5)O[C@]734 (stereo not given in full)
inactive: [1] 9.6% | [2] 16.3% | [3] -9.3% | [4] 1% | [5] -22.4% | [6] -55%

CN(CC(N)=O)C(=O)c1cnc2ccccc2c1
inactive: [1] 9.65% | [2] 18.6% | [3] -1.05% | [4] 8.05% | [5] 14.1% | [6] 0.4%

CSCCCC(N)=O
inactive: [1] 1.85% | [2] -11.3% | [3] -1.5% | [4] 0.7% | [5] -10.2% | [6] 3.9%

CCOC(=O)NC(=O)c1cn(CCCCCCCCCCC(=O)NCCCN2CCN(CCCNC(=O)CCCCCCCCCCn3cc(C(=O)NC(=O)OCC)c(=O)[nH]c3=O)CC2)c(=O)[nH]c1=O
inactive: [1] -19.2% | [2] 12.9% | [3] -23.8% | [4] -27.4% | [5] 2.25% | [6] -17.6%

OCC1(F)CC1(c1ccccc1)c1ccccc1 (stereo not given)
inactive: [1] 0.45% | [2] -2.85% | [3] 7.45% | [4] 12.7% | [5] -13.4% | [6] -22.6%

Nc1cccc(OCC(O)CN2CCN(c3ccccc3)CC2)c1 (stereo not given)
inactive: [1] 3.7% | [2] 8.6% | [3] 0.1% | [4] -2.55% | [5] -1% | [6] 14.7%
